For part of these data: Entries with a potency or affinity are not part of this list. Activity calls are given as the source filed them.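 The calls were made as follows, unless noted: active = primary screen inhibitor hit that blocks the TRPC4 channel at some tested dose, yielding a dose curve; inactive = the rest.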
Assays:
[1] = test system: TRPC4 beta (transient receptor potential cation channel C4), mouse; assay: activators of mouse TRPC4 channel, confirmation, cell-based, Fluo4 calcium, HEK293 TRPC4beta/mu-opioid, duplicates, 10 µM (AID 2426;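 active = fluorescence ratio normalized to control raised more than 50% in primary screen plus both repeat runs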); conditions: Fluo4 calcium fluorescence, at 10 µM; hits give high values
[2] = test system: transient receptor potential cation channel C4 beta (TRPC4), mouse; assay: activators of mouse TRPC4 channel, confirmation, cell-based, second round, Fluo4, HEK293 TRPC4beta/mu-opioid, 1 µM (AID 2461;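 active = primary screen active and over 50% activation in each of two duplicate runs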); conditions: Fluo4 calcium fluorescence, at 1 µM; hits give high values
[3] = test system: TRPC4 (transient receptor potential cation channel C4 beta), mouse; assay: positive allosteric modulators of mouse TRPC4, confirmation, cell-based, second round, Fluo-4, HEK293 TRPC4beta/mu-opioid, 1 µM (AID 2554;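 active = primary screen hit whose fluorescence ratio, in both repeats, exceeds the weak agonist control mean by 3 SD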); conditions: DAMGO EC20, Fluo-4 calcium flux, at 1 µM; hits give high values
[4] = test system: TRPC4 beta (transient receptor potential cation channel C4), mouse; assay: positive allosteric modulators of mouse TRPC4, confirmation, cell-based, Fluo-4, HEK293 TRPC4beta/mu-opioid (AID 2555;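 active = primary screen hit whose calcium fluorescence ratio, in both repeats, exceeds the weak agonist control mean by 3 SD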); conditions: DAMGO EC20, Fluo-4 calcium flux, at 10 µM; hits give high values
[5] = target: Short transient receptor potential channel 4 (Mus musculus) (UniProt Q9QUQ5); assay: inhibitors of mouse TRPC4 channel, confirmation, cell-based, Fluo4, HEK293 TRPC4beta/mu-opioid (AID 2636;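 active = calcium signal cut by more than 3 SD below the full-agonist control yet still positive, in both repeats and the earlier primary screen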); conditions: DAMGO, Fluo4 calcium flux, at 10 µM; hits give high values
Sequence of Short transient receptor potential channel 4 (Mus musculus) (Q9QUQ5 whole entry, looked up): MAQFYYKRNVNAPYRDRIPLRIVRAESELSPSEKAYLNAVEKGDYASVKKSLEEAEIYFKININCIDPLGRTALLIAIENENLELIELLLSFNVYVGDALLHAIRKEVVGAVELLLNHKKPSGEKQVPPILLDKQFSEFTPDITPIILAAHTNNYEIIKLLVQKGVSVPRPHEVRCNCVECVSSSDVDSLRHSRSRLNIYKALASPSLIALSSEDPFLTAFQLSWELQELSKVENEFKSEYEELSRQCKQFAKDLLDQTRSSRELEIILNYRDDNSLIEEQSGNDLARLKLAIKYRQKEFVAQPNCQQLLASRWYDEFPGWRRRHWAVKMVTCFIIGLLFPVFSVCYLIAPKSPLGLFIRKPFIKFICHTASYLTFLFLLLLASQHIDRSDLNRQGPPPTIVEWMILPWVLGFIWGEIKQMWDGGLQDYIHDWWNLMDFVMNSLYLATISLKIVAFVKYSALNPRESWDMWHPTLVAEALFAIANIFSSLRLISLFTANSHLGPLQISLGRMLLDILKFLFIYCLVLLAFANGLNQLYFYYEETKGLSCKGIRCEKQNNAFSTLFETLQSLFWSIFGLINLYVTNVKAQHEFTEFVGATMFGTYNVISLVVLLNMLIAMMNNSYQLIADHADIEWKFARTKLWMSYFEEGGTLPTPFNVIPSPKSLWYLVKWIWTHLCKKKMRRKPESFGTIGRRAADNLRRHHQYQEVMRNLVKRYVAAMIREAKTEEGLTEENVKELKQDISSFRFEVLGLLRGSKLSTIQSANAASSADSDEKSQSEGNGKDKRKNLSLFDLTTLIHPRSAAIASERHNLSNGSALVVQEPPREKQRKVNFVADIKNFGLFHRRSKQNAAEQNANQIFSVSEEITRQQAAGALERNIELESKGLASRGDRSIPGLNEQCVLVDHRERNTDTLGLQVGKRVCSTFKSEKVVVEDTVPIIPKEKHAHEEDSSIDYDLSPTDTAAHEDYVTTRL

[6] = target: Short transient receptor potential channel 4 (Mus musculus) (UniProt Q9QUQ5); assay: inhibitors of mouse TRPC4 channel, confirmation, cell-based, second round, Fluo4, HEK293 TRPC4beta/mu-opioid, 1 µM (AID 2637;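 active = calcium signal ratio cut to more than 3 SD under the fully stimulated control mean yet still positive, in both repeats and the primary screen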;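 as to inhibition: percent of integrated ratio relative to wells lacking test compound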); conditions: Fluo4 calcium flux, DAMGO, at 1 µM; hits give high values
[7] = target: Short transient receptor potential channel 4 (Mus musculus) (UniProt Q9QUQ5); assay: mouse TRPC4 channel activators, dose response, cell-based, HEK293 TRPC4/mu-opioid, Fluo-4 calcium (AID 434937;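 active = primary screen activator hit with a dose response curve and TRPC4 channel activation at any tested dose; inactive = no activation, no dose response, or not a primary hit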)
[8] = target: Short transient receptor potential channel 4 (Mus musculus) (UniProt Q9QUQ5); assay: TRPC4 positive allosteric modulators, dose response, cell-based, HEK293 TRPC4/mu-opioid, Fluo-4 calcium, EC20 DAMGO (AID 434941;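 active = earlier screen potentiator hit that boosts the TRPC4 ion channel at some dose, with a dose response; inactive = no potentiation, no dose response, or not a prior hit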;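 also: calcium entry triggered by an EC20 dose of DAMGO at the co-expressed mu-opioid receptor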)
[9] = target: Short transient receptor potential channel 4 (Mus musculus) (UniProt Q9QUQ5); assay: mouse TRPC4 channel inhibitors, dose response, cell-based, HEK293 TRPC4/mu-opioid, Fluo-4 calcium (AID 434942)
[10] = target: Short transient receptor potential channel 6 (Mus musculus) (UniProt Q61143); assay: inhibition of mouse TRPC6 channel, confirmation, selectivity assay for TRPC4 inhibitor project, cell-based, HEK293, membrane potential dye, duplicate (AID 434948;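 active = active in primary screen and both duplicates, each dropping signal beyond three positive-control SD with fluorescence still positive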); conditions: HEK293 TRPC6, membrane potential dye fluorescence, at 10 µM, stimulated with maximal-effect acetylcholine; hits give high values
Sequence of Short transient receptor potential channel 6 (Mus musculus) (Q61143 whole entry, looked up): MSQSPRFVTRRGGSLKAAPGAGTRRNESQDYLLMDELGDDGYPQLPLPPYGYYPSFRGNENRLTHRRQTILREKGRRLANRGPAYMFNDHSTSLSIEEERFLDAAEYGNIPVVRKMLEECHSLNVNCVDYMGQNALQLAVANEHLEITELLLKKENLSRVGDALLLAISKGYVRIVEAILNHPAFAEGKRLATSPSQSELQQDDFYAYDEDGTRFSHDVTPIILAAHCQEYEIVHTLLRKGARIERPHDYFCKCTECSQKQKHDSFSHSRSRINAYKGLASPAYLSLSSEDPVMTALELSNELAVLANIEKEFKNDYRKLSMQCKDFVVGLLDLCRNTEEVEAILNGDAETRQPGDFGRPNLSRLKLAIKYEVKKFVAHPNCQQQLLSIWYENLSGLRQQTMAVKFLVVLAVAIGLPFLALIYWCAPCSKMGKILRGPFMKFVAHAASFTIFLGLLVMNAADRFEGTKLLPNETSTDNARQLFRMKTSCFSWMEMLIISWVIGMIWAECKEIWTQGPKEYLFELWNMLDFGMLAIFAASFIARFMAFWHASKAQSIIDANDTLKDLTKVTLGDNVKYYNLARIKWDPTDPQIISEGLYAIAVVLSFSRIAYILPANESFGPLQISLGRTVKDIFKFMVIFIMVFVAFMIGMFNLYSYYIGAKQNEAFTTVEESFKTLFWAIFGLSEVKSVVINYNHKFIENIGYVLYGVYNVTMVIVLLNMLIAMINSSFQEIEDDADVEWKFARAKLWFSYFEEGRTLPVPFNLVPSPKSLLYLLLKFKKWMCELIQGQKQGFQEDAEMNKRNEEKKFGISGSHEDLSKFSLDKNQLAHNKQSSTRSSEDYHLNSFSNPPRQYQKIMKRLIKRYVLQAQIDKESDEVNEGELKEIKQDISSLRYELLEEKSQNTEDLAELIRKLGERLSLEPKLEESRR

[11] = target: Short transient receptor potential channel 6 (Mus musculus) (UniProt Q61143); assay: activation of mouse TRPC6 channel, confirmation, selectivity assay for TRPC4 activator project, cell-based, HEK293, membrane potential dye, duplicate (AID 434950;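 active = membrane potential signal rise above negative control mean plus 3 SD in both duplicates, also active in the earlier TRPC4 screen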); conditions: HEK293 TRPC6, membrane potential fluorescence, at 10 µM; hits give high values
[12] = target: Short transient receptor potential channel 6 (Mus musculus) (UniProt Q61143); assay: TRPC6 potentiation by TRPC4 potentiator hits, confirmation, selectivity assay for TRPC4 potentiator project, HEK293 cells, membrane potential dye, duplicate (AID 434952;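 active = compound raising the membrane signal above positive-control mean plus 3 SD in both repeats, and a primary screen hit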); conditions: HEK293 TRPC6, membrane potential dye fluorescence, at 10 µM, maximal acetylcholine added after compound; hits give high values
[13] = target: Short transient receptor potential channel 4 (Mus musculus) (UniProt Q9QUQ5); assay: calcium flux activators in TRPC4/5HT1a cells, counter-screen for TRPC4 activator project, cell-based, second counter screen, HEK293 TRPC4/5HT1a, Fluo-4 (AID 434977;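 active = calcium signal rise above buffer-control mean plus 5 SD in both duplicates, and also a hit in the primary screen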); conditions: Fluo-4 calcium flux, at 10 µM; hits give high values
[14] = calcium flux inhibitors in TRPC4/5HT1a cells, confirmation, counter-screen for TRPC4 inhibitor project, cell-based, second counter screen, HEK293 TRPC4/5HT1a, Fluo-4 (AID 434978;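 active = primary screen active whose calcium signal fell more than 3 SD beyond the full-serotonin control mean in both duplicate plates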;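 as to outcome: serotonin given first at submaximal then at maximal dose after compound preincubation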); conditions: Fluo-4 calcium flux, at 10 µM, serotonin added to trigger calcium flux; hits give high values
[15] = test system: TRPC4 (mouse), co-expressed with 5HT1a in HEK293; assay: calcium flux potentiators in TRPC4/5HT1a cells, confirmation, counter-screen for TRPC4 potentiator project, cell-based, second counter screen, HEK293 TRPC4/5HT1a, Fluo-4 (AID 434979;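 active = signal rise over 3 SD above mean of control wells given weak agonist, in both repeats and first screen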); conditions: Fluo-4 calcium flux, at 10 µM, serotonin added at its EC20 dose; hits give high values
[16] = calcium flux activation in mu-opioid HEK293 cells, confirmation, counter-screen for TRPC4 activator project, cell-based, HEK293 mu-opioid receptor line (AID 449723;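 active = hit in primary screen, with calcium signal over 5 SD above buffer well mean in both duplicates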;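 also: counter screen cells carry the mu-opioid receptor alone and lack TRPC4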); conditions: Fluo-4 calcium fluorescence, at 10 µM; hits give high values
[17] = calcium flux enhancement in mu-opioid HEK293 cells, confirmation, counter-screen for TRPC4 allosteric potentiator project, cell-based, HEK293 mu-opioid receptor line (AID 449724;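 active = calcium signal rise more than 3 SD above the low-dose agonist control mean, in both duplicate plates and the primary screen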); conditions: Fluo-4 calcium flux, at 10 µM, compound added before EC20 DAMGO stimulus; hits give high values

CC(=O)c1cccc(Nc2cc(C)nc3c(C)cc(C)cc23)c1
inactive: outcome [1] | outcome [2] | outcome [3] | outcome [4] | outcome [5] | outcome [6] | outcome [7] | outcome [8] | outcome [9] | outcome [11] | outcome [12] | outcome [13] | outcome [14] | outcome [15] | outcome [16] | outcome [17]
active: inhibition [10] 25.5%

Cc1cc(Cl)ccc1OC(C)C(=O)Nc1ccccc1N1CCOCC1 (stereo not given)
active: potentiation [4] 25% | activation [17] 1140%
inactive: outcome [1] | outcome [2] | outcome [3] | outcome [5] | outcome [6] | outcome [7] | outcome [8] | outcome [9] | outcome [10] | outcome [11] | outcome [12] | outcome [13] | outcome [14] | outcome [15] | outcome [16]

CN1CCN(S(=O)(=O)c2ccc(Br)c3ccccc23)CC1
inactive: outcome [1] | outcome [2] | outcome [3] | outcome [4] | outcome [5] | outcome [6] | outcome [7] | outcome [8] | outcome [9] | outcome [10] | outcome [11] | outcome [12] | outcome [13] | outcome [14] | outcome [16] | outcome [17]
active: potentiation [15] 26.5%

Cc1cccc(NC(=O)c2cc([N+](=O)[O-])ccc2N2CCN(C)CC2)c1
active: potentiation [15] 18.8%
inactive: outcome [1] | outcome [2] | outcome [3] | outcome [4] | outcome [5] | outcome [6] | outcome [7] | outcome [8] | outcome [9] | outcome [10] | outcome [11] | outcome [12] | outcome [13] | outcome [14] | outcome [16] | outcome [17]

NS(=O)(=O)c1ccc(Oc2ccc(S(N)(=O)=O)cc2)cc1
inactive: outcome [1] | outcome [2] | outcome [3] | outcome [4] | outcome [5] | outcome [6] | outcome [7] | outcome [8] | outcome [9] | outcome [10] | outcome [11] | outcome [12] | outcome [13] | outcome [14] | outcome [15] | outcome [16] | outcome [17]

CCOC(=O)Cc1csc(NC(=O)NC2(C(F)(F)F)Oc3cc(Cl)c(Cl)cc3O2)n1
active: inhibition [5] 47% | inhibition [6] 41% | inhibition [14] 39.5%
inactive: outcome [1] | outcome [2] | outcome [3] | outcome [4] | outcome [7] | outcome [8] | outcome [9] | outcome [10] | outcome [11] | outcome [12] | outcome [13] | outcome [15] | outcome [16] | outcome [17]

C/C=C/Cn1c(SCCCc2ccccc2)nc2c1c(=O)[nH]c(=O)n2C
active: potentiation [3] 12% | potentiation [4] 27% | potentiation [15] 88.5%
inactive: outcome [1] | outcome [2] | outcome [5] | outcome [6] | outcome [7] | outcome [8] | outcome [9] | outcome [10] | outcome [11] | outcome [12] | outcome [13] | outcome [14] | outcome [16] | outcome [17]

Cc1ccc(C(=O)Nc2ccccc2C(=O)N2CC3(C)CC2CC(C)(C)C3)cc1 (stereo not given)
inactive: outcome [1] | outcome [2] | outcome [3] | outcome [4] | outcome [5] | outcome [6] | outcome [7] | outcome [8] | outcome [9] | outcome [10] | outcome [11] | outcome [12] | outcome [13] | outcome [14] | outcome [15] | outcome [16] | outcome [17]

CCN1CCN(Cc2nc3c(c(=O)[nH]c(=O)n3C)n2Cc2ccccc2Cl)CC1
inactive: outcome [1] | outcome [2] | outcome [3] | outcome [5] | outcome [6] | outcome [7] | outcome [8] | outcome [9] | outcome [10] | outcome [11] | outcome [12] | outcome [13] | outcome [14] | outcome [16] | outcome [17]
active: potentiation [4] 12% | potentiation [15] 19%

CCOC(=O)C1=C(C)N(C)C(=S)NC1c1cccc(Cl)c1Cl (stereo not given)
active: potentiation [4] 25%
inactive: outcome [1] | outcome [2] | outcome [3] | outcome [5] | outcome [6] | outcome [7] | outcome [8] | outcome [9] | outcome [10] | outcome [11] | outcome [12] | outcome [13] | outcome [14] | outcome [15] | outcome [16] | outcome [17]

C(#Cc1ccccc1)C[N+]1(CC#Cc2cccc3ccccc23)CCCC1
inactive: outcome [1] | outcome [2] | outcome [3] | outcome [4] | outcome [5] | outcome [6] | outcome [7] | outcome [8] | outcome [9] | outcome [10] | outcome [11] | outcome [12] | outcome [13] | outcome [14] | outcome [15] | outcome [16] | outcome [17]

Cc1ccc(-n2c(N)cc(=O)nc2SCC(=O)N2CCN(c3ccccc3)CC2)cc1
inactive: outcome [1] | outcome [2] | outcome [3] | outcome [4] | outcome [5] | outcome [6] | outcome [7] | outcome [8] | outcome [9] | outcome [10] | outcome [11] | outcome [12] | outcome [13] | outcome [14] | outcome [15] | outcome [16] | outcome [17]

C=C(C)COc1ccc(-c2nc(N)ncc2-c2ccccc2OC)c(O)c1
active: potentiation [15] 8.86%
inactive: outcome [1] | outcome [2] | outcome [3] | outcome [4] | outcome [5] | outcome [6] | outcome [7] | outcome [8] | outcome [9] | outcome [10] | outcome [11] | outcome [12] | outcome [13] | outcome [14] | outcome [16] | outcome [17]

CCC(=O)c1ccc(N2CCN(C(=O)c3ccccc3Br)CC2)c(F)c1
inactive: outcome [1] | outcome [2] | outcome [3] | outcome [4] | outcome [5] | outcome [6] | outcome [7] | outcome [8] | outcome [9] | outcome [10] | outcome [11] | outcome [12] | outcome [13] | outcome [14] | outcome [16] | outcome [17]
active: potentiation [15] 19.2%

NC(=O)c1ccc(N2CCN(c3ncc(C(F)(F)F)cc3Cl)CC2)cc1
active: potentiation [15] 11.9%
inactive: outcome [1] | outcome [2] | outcome [3] | outcome [4] | outcome [5] | outcome [6] | outcome [7] | outcome [8] | outcome [9] | outcome [10] | outcome [11] | outcome [12] | outcome [13] | outcome [14] | outcome [16] | outcome [17]

Reference: PubChem BioAssay
